Among all 47,000 compounds or so, about 2,800 (6%) were called active. Cut-off read from the data, not from the text of the source: active = z-score above about 3 (passing the limit was not always enough); inactive = the rest. For the sample, actives were picked, then their nearest neighbours and some compounds at random.
These compounds were tested against Endoribonuclease Dicer (Homo sapiens) (UniProt Q9UPY3) (assay: inhibitors of Dicer pre-microRNA processing, primary screen, biochemical, cat-ELCCA, chemiluminescence (AID 1347074;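 note: plate controls were vehicle for no effect and no enzyme for full effect; higher signal means more uncleaved substrate so more Dicer inhibition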)). Conditions: cat-ELCCA pre-miR-21 Dicer processing, at 25 µM, hits give high values.
Endoribonuclease Dicer (Homo sapiens), sequence (Q9UPY3 whole entry, looked up): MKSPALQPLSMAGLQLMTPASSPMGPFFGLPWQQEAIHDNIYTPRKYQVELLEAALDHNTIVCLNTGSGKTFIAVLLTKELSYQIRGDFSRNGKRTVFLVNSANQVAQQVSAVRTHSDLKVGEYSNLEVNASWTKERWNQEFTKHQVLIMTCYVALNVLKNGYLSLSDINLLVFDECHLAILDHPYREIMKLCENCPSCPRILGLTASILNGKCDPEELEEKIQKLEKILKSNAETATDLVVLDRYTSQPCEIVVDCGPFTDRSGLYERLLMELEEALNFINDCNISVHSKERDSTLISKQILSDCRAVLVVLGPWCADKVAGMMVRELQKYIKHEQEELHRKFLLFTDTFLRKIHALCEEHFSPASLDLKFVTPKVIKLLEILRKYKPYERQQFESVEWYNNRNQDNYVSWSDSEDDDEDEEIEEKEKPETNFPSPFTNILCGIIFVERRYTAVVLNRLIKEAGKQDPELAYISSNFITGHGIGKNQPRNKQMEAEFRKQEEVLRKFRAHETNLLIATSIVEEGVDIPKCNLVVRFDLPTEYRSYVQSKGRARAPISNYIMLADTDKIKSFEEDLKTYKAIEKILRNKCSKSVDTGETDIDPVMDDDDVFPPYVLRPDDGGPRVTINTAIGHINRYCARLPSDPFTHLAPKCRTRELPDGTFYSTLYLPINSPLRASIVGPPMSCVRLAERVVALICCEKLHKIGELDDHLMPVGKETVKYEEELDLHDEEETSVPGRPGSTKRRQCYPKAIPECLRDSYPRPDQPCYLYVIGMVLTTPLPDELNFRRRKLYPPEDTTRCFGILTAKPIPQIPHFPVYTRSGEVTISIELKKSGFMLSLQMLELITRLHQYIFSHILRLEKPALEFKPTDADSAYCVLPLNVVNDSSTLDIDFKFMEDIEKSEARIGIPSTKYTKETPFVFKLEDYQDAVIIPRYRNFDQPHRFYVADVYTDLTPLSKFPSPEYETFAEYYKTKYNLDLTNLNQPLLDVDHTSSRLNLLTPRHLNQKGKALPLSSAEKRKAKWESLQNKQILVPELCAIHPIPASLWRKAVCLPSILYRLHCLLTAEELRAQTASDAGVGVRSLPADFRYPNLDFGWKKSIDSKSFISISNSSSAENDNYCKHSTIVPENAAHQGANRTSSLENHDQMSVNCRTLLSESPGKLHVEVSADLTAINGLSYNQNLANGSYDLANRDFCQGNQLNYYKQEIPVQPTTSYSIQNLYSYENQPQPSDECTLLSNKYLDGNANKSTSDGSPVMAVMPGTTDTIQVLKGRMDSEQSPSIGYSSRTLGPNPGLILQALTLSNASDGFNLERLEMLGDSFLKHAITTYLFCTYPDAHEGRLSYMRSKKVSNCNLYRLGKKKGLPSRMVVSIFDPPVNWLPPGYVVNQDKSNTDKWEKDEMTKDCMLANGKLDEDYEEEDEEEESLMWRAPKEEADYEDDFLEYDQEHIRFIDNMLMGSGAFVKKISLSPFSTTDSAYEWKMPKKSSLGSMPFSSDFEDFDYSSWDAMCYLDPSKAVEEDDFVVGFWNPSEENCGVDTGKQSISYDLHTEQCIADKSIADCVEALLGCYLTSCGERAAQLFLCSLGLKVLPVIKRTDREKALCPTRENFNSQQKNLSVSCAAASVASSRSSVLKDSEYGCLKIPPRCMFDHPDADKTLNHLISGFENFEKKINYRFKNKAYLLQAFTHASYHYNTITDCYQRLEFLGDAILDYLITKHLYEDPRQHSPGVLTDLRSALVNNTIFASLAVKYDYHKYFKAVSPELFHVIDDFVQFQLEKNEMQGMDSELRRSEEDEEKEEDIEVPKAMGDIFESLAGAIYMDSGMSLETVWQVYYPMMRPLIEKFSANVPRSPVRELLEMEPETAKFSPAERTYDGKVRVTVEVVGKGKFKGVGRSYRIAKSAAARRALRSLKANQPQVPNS

Q: For `c1ccc(C2=Nc3cccc4cccc(c34)N2)cc1`, which z-score is on record?
A: -0.61 (inactive)

Q: With `Nc1cccc(CCc2nc3ccccc3[nH]2)c1` as the compound, how does the z-score read?
A: 1.56 (inactive)

Q: Which z-score does the source give for `Cc1oc2ccc(NS(=O)(=O)c3ccc4c5c(cccc35)C(=O)N4)cc2c1C(=O)OC(C)C` here?
A: 2.44 (inactive)

Q: For `CCn1c(CN2C(=O)CSc3ccccc32)n[nH]c1=S`, which z-score is on record?
A: 0.75 (inactive)

Q: For `c1ccc(NCc2ccc3c(c2)OCO3)nc1`, which z-score is on record?
A: -1.56 (inactive)

Q: How did the z-score turn out when `Oc1ccc(C2Nc3cccc4cccc(c34)N2)cc1` was run?
A: 0.15 (inactive)

Q: Which z-score does the source give for `CCCc1n(CC(O)COc2ccc(C)cc2)c2ccccc2[n+]1C` (configuration not stated) here?
A: -0.91 (inactive)

Q: With `Cc1ccc2nc(Nc3ncc4c(n3)CC(C)(C)CC4=O)nc(C)c2c1` as the compound, how does the z-score read?
A: 1.2 (inactive)

Q: How did the z-score turn out when `Cc1nc2ccccc2n1C1CC(=O)N(c2ccccc2)C1=O` (configuration not stated) was run?
A: 0.3 (inactive)

Q: Which z-score does the source give for `CCCC1c2ccsc2CCN1C(=S)Nc1ccccc1C(=O)OC` (configuration not stated) here?
A: -0.25 (inactive)

Q: How did the z-score turn out when `CC1CC(=O)Nc2ccccc2N1C(=O)Nc1cccc(Cl)c1Cl` (configuration not stated) was run?
A: -0.93 (inactive)

Q: With `Cc1ccc2oc(-c3cccc(N4C(=O)c5cccnc5C4=O)c3)nc2c1` as the compound, how does the z-score read?
A: -1 (inactive)

Q: `COc1cc(OC)cc(-c2nc(-c3ccc(-c4ccccc4)nc3OC)no2)c1` was tested. Which z-score did it give?
A: 1.1 (inactive)

Q: Which z-score does the source give for `O=S(=O)(c1cc(Cl)c(Cl)cc1Cl)N1CCc2[nH]c3ccc(F)cc3c2C1` here?
A: -0.85 (inactive)

Q: With `CCCCC#Cc1cncc(C(=O)O)c1` as the compound, how does the z-score read?
A: 0.66 (inactive)

Q: For `CCOc1ccc(/C(O)=C2\C(=O)C(=O)N(c3nccs3)C2c2ccc(F)cc2)cc1` (configuration not stated), which z-score is on record?
A: 0.2 (inactive)

Q: `CC(C)(C)NC(=O)c1nn2c(C(F)(F)F)cc(-c3ccccc3)nc2c1Cl` was tested. Which z-score did it give?
A: -0.55 (inactive)

Q: How did the z-score turn out when `Cc1c(C)c(C)c(CSCC(=O)N/N=C/C=C/c2ccccc2)c(C)c1C` was run?
A: 1.61 (inactive)

Q: `O=C1CCCC2=C1C(c1ccc([N+](=O)[O-])o1)Nc1ccc(C(=O)c3ccccc3)cc1N2` (configuration not stated) was tested. Which z-score did it give?
A: 4.19 (active)

Q: For `Oc1ccccc1-c1nc(/C=C/c2ccc(F)cc2)no1`, which z-score is on record?
A: -0.19 (inactive)

Q: Which z-score does the source give for `O=c1n(Cc2ccccc2)c2ccccc2n1Cc1ccccc1` here?
A: -0.36 (inactive)

Q: Which z-score does the source give for `CCOC(=O)Cc1csc(NC(=O)Nc2ccccc2)n1` here?
A: -0.51 (inactive)

Q: `CN(C)c1ccc(/C=C2\CCC/C(=C\c3ccc(N(C)C)cc3Cl)C2=O)c(Cl)c1` was tested. Which z-score did it give?
A: 3.37 (active)

Q: `O=C1NC(c2ccccc2)=N/C1=C/c1ccc(F)cc1` was tested. Which z-score did it give?
A: 3.84 (active)

Q: `CCOC(=O)Cc1nnc2c(Nc3cccc(Br)c3)nc3nonc3n12` was tested. Which z-score did it give?
A: 3.07 (active)

Q: For `CN(C)C(=O)Sc1nnc(C2CC2)n1-c1ccc(Cl)cc1`, which z-score is on record?
A: 15.9 (inactive)

Q: How did the z-score turn out when `CC1=CC(C)(C)N(S(=O)(=O)c2ccc(C)cc2)c2cc3c(cc21)OCO3` was run?
A: 3.26 (active)

Q: Which z-score does the source give for `COCCCn1c2c(c(=O)[nH]c1=O)C(c1ccc(C(=O)O)cc1)C1=C(N2)c2ccccc2C1=O` (configuration not stated) here?
A: -1.05 (inactive)

Q: Which z-score does the source give for `O=C1c2oc3ccccc3c(=O)c2C(c2cccc(O)c2)N1c1ccccn1` (configuration not stated) here?
A: 3.7 (active)

Q: With `O=C1C(=O)N(CCCn2ccnc2)C(c2ccco2)/C1=C(\O)c1ccccc1` (configuration not stated) as the compound, how does the z-score read?
A: 2.79 (inactive)

Q: `CN(C)[C@@H]1C(=O)C(C(N)=O)=C(O)[C@@]2(O)C(=O)C3=C(O)c4c(O)ccc(Cl)c4[C@@H](O)[C@H]3C[C@@H]12` was tested. Which z-score did it give?
A: 0.22 (inactive)

Q: With `O=C(CN1C(=O)/C(=C/c2ccccc2Cl)N=C1c1ccccc1)c1ccccc1` as the compound, how does the z-score read?
A: 0.22 (inactive)

Q: `CCOC(=O)C1=C(N)Oc2c(Br)cc(Cl)cc2C1C(C#N)C(=O)OCC` (configuration not stated) was tested. Which z-score did it give?
A: 2.22 (inactive)

Q: Which z-score does the source give for `O=C(Oc1ccc(Br)cc1)c1cccnc1` here?
A: 5.46 (active)

Q: `Cc1cc2c(cc1C)CSC(C)(c1cccc([N+](=O)[O-])c1)SC2` was tested. Which z-score did it give?
A: -1.77 (inactive)

Q: For `CN(C)/C=C/c1nnnn1-c1ccc(Br)cc1`, which z-score is on record?
A: 2.13 (inactive)

Q: With `CCCc1cc(=O)n2[nH]c(SCc3ccccc3)nc2n1` as the compound, how does the z-score read?
A: 0.14 (inactive)

Q: How did the z-score turn out when `O=C1Nc2ccccc2C12NNC(=S)NN2` was run?
A: 8.53 (active)

Q: How did the z-score turn out when `Clc1ccc(Cn2c(-c3ccco3)nc3ccccc32)cc1` was run?
A: 2.46 (inactive)

Q: For `NS(=O)(=O)c1ccc2c(c1)OCCO2`, which z-score is on record?
A: -0.87 (inactive)

Q: Which z-score does the source give for `Cn1nc(-c2ccc(Cl)cc2)[nH]c1=O` here?
A: -1.42 (inactive)

Q: `CC(C)Oc1ccc(C2N3CC4(C)CN2CC(C)(C3)C4)cc1` (configuration not stated) was tested. Which z-score did it give?
A: 2.35 (inactive)

Q: For `Cc1cc(C)cc(Oc2coc3cc(OCC(=O)OC(C)C)ccc3c2=O)c1`, which z-score is on record?
A: 0.93 (inactive)

Q: For `Nc1nc(/C=C/c2ccc(O)cc2)nc(-c2ccccc2O)n1`, which z-score is on record?
A: 5.62 (active)

Q: `C/C(=N\NC1=NCCCN1)c1ccc(Cl)cc1` was tested. Which z-score did it give?
A: -0.42 (inactive)

Q: How did the z-score turn out when `COC(=O)C1=C(c2ccccc2)C(c2ccccc2)=C(C(=O)OC)C1=O` was run?
A: 3.2 (active)

Q: With `CC(C)(C)NC(=S)Nc1ccc(F)c(Cl)c1` as the compound, how does the z-score read?
A: 16.8 (inactive)

Q: For `Cn1nccc1NS(=O)(=O)c1ccc(F)cc1`, which z-score is on record?
A: -0.57 (inactive)

Q: Which z-score does the source give for `COc1ccccc1-c1coc2cc(OC(=O)c3ccccc3Cl)ccc2c1=O` here?
A: 0.93 (inactive)

Q: For `O=C(O)C1C2C=CC(C2)C1C(=O)N1CCN(CCO)CC1` (configuration not stated), which z-score is on record?
A: 3.56 (active)

Q: For `CCCCn1nnc2sc3c(c2c1=O)CCCC3`, which z-score is on record?
A: -0.96 (inactive)

Q: How did the z-score turn out when `O=[N+]([O-])c1ccc(CC(O)N2CCN(c3nc4ccc(Cl)cc4s3)CC2)cc1` (configuration not stated) was run?
A: -0.91 (inactive)

Q: Which z-score does the source give for `O=C(c1cccnc1)N(c1cc2sc(=O)oc2c2ccccc12)S(=O)(=O)c1ccccc1` here?
A: -2.86 (inactive)

Q: With `COc1cc(/C=C2/N=C(c3ccccc3)N(C)C2=O)cc(OC)c1OC` as the compound, how does the z-score read?
A: 2.54 (inactive)

Q: `COc1ccc(-n2ncc(C(=O)NCc3c(Cl)cccc3Oc3ccccc3)c2C)cc1` was tested. Which z-score did it give?
A: -2.95 (inactive)

Q: `CC1=C(C(=O)OC2CCCCC2)C(c2cccnc2)C2=C(CCCC2=O)N1` (configuration not stated) was tested. Which z-score did it give?
A: -0.48 (inactive)

Q: Which z-score does the source give for `O=C1CC(c2ccc(F)cc2)Cc2nc3nc(C(F)(F)F)nn3cc21` (configuration not stated) here?
A: -0.42 (inactive)

Source: PubChem BioAssay AID1347074 (Center for Chemical Genomics, University of Michigan, 2019)
